Data from the supplement of paper PMC11732987, “Enantioselective OTUD7B fragment discovery through chemoproteomics screening and high-throughput optimisation” (Communications Chemistry, 2025).

What was measured:
Assay in all cases: log2 ratio of Biotin-Ahx-Ub-VS probe labelling (fragment/DMSO); higher = less target engagement (more negative = stronger competition), active = hit call of the paper (q ≤ 0.05, log2 ratio ≤ -1)
Conditions in all cases: compound concentration: 200 uM; treatment time: 3 h
[1] = target: T1, USP42 (UniProt Q9H9J4)
T1 sequence (whole entry): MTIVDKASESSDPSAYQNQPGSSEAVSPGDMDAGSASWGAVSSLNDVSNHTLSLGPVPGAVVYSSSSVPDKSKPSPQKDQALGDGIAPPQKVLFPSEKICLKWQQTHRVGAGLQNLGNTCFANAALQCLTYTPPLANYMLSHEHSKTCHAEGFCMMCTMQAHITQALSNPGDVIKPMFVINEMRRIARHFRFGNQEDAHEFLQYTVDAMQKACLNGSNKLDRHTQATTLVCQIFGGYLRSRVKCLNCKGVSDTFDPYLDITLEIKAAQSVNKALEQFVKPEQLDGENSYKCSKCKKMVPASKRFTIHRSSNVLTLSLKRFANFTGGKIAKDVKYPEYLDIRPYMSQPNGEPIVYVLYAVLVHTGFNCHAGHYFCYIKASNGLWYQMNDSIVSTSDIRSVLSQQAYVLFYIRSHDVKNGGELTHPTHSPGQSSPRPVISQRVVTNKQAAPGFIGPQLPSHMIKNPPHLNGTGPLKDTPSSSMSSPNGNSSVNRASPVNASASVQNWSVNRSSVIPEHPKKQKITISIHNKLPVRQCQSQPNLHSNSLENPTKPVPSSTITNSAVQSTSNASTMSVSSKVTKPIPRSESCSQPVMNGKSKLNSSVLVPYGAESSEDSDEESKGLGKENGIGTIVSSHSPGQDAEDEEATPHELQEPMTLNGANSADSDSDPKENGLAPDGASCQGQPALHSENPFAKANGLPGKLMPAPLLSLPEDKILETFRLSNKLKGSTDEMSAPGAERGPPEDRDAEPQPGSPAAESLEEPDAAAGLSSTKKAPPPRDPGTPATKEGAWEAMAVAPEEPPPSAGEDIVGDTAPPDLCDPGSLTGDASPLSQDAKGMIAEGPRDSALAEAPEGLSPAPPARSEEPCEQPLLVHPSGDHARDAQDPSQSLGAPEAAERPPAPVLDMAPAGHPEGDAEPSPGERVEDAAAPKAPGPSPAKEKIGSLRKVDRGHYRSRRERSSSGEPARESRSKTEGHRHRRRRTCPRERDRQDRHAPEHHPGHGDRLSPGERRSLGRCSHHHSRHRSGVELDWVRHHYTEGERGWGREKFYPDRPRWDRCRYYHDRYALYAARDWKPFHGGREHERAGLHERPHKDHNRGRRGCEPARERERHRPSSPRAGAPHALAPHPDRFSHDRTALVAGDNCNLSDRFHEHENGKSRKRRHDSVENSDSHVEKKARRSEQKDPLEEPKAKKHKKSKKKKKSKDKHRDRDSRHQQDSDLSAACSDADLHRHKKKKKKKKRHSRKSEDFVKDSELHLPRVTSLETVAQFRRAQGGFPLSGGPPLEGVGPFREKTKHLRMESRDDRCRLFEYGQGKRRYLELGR
Method in brief: (§1)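 Fragment (200 µM) or vehicle was incubated for 3 h with triplicate HEK293T lysate samples of 495 µg, which were then treated with Biotin-Ahx-Ub-VS at 0.5 µM final for 1 h. Labelled DUBs were enriched on NeutrAvidin, digested with LysC and trypsin, and analysed by diaPASEF LC-MS/MS. Values are average log2 fragment/vehicle ratios from an unpaired t-test on global-median-normalised Spectronaut label-free quantities, using proteins with ≥2 unique peptides.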

[2] = target: USP46 (UniProt P62068)
Chain of USP46 (P62068 whole entry): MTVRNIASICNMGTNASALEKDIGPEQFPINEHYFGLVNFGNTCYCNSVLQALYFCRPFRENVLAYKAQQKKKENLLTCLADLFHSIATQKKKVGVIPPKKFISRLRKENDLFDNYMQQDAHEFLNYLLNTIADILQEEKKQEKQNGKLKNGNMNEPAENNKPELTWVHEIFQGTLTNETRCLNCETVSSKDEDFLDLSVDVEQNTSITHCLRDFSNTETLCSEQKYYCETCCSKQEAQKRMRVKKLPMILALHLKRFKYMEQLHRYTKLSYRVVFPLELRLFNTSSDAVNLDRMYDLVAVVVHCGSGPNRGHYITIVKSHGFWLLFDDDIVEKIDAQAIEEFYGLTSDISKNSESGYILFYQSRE
Method in brief: as §1

[3] = target: T2, USP47 (UniProt Q96K76)
T2 sequence (whole entry): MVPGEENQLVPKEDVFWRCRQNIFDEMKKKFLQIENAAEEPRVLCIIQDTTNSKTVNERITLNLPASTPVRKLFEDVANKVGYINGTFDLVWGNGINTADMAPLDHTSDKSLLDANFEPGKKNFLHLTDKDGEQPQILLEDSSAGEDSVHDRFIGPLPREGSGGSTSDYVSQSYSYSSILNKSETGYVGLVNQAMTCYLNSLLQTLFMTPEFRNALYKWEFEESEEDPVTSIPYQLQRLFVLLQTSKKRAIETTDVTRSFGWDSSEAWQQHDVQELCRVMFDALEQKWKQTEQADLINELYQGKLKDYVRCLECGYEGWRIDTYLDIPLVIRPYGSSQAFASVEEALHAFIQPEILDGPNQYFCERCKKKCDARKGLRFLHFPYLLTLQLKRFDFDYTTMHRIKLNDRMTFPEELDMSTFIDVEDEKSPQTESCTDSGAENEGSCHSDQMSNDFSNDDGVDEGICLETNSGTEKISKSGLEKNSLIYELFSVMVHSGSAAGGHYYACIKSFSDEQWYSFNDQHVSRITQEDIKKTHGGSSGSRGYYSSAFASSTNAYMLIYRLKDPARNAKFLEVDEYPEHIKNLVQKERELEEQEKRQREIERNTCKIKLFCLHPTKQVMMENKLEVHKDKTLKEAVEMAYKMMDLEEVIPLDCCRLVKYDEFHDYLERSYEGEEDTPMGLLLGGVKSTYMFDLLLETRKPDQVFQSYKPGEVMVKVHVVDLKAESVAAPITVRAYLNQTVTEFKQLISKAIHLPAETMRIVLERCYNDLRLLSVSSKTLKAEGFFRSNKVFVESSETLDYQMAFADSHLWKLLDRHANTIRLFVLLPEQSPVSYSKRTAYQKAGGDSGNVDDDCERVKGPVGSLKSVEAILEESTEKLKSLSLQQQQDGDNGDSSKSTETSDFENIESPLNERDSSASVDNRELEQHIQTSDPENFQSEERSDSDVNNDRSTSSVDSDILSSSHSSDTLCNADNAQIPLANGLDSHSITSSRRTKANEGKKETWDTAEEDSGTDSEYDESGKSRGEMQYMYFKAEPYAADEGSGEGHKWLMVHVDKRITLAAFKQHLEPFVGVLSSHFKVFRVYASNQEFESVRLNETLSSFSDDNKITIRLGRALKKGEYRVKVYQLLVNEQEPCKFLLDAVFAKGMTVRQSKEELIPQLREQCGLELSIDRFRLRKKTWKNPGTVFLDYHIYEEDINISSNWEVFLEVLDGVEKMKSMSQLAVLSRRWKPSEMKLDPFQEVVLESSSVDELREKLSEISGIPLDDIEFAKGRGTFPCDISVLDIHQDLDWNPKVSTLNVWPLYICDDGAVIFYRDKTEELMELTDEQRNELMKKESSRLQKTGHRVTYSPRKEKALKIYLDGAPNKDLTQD
Method in brief: as §1

[4] = target: T3, USP48 (UniProt Q86UV5)
T3 sequence (whole entry): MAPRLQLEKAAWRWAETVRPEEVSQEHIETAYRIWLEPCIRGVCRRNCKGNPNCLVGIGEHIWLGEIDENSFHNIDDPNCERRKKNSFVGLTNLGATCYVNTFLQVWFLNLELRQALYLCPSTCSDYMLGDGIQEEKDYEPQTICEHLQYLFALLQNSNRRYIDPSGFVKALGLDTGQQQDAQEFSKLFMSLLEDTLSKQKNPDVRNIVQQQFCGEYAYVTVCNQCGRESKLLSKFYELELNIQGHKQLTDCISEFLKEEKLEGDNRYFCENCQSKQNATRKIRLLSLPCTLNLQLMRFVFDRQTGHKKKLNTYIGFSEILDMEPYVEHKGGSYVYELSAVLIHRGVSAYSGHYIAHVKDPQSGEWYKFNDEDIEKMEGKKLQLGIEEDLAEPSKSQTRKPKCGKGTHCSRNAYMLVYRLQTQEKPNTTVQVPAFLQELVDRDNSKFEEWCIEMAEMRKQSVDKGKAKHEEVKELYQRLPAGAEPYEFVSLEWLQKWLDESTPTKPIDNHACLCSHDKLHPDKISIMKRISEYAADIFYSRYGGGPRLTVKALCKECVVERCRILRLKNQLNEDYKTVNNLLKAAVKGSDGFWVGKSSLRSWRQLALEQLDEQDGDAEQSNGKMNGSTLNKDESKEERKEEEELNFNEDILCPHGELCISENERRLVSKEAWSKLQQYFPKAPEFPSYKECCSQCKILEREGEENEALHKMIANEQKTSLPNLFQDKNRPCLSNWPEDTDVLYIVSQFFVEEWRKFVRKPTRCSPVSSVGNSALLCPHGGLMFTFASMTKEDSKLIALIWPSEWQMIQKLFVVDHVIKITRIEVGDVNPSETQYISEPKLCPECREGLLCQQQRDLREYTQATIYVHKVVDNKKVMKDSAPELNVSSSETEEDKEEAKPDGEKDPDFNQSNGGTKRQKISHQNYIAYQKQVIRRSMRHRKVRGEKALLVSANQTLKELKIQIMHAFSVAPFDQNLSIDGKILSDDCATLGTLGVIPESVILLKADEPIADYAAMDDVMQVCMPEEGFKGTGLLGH
Method in brief: as §1

[5] = target: T4, USP5 (UniProt P45974)
T4 sequence (whole entry): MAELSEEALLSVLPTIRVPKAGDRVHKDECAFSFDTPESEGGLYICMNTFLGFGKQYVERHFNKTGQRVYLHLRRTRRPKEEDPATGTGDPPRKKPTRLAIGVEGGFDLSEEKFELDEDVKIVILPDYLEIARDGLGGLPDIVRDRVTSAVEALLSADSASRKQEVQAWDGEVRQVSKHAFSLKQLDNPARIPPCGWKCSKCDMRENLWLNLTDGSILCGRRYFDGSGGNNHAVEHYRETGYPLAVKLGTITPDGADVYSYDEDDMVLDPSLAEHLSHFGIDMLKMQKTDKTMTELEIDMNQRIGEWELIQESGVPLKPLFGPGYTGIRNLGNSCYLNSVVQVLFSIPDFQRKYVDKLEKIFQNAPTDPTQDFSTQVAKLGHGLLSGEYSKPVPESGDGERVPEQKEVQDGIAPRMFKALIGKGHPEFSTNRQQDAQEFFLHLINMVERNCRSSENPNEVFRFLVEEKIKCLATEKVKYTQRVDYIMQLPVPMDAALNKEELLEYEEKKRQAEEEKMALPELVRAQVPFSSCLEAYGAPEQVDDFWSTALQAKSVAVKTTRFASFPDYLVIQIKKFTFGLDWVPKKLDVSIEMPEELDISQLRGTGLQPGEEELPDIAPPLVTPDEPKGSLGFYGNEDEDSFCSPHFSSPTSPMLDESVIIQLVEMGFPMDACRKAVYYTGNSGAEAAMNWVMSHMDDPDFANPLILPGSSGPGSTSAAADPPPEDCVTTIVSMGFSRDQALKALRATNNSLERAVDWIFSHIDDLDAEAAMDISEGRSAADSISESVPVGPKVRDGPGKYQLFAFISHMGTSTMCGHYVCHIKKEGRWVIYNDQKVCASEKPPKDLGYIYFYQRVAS
Method in brief: as §1

[6] = target: USP54 (UniProt Q70EL1)
Chain of USP54 (Q70EL1 whole entry): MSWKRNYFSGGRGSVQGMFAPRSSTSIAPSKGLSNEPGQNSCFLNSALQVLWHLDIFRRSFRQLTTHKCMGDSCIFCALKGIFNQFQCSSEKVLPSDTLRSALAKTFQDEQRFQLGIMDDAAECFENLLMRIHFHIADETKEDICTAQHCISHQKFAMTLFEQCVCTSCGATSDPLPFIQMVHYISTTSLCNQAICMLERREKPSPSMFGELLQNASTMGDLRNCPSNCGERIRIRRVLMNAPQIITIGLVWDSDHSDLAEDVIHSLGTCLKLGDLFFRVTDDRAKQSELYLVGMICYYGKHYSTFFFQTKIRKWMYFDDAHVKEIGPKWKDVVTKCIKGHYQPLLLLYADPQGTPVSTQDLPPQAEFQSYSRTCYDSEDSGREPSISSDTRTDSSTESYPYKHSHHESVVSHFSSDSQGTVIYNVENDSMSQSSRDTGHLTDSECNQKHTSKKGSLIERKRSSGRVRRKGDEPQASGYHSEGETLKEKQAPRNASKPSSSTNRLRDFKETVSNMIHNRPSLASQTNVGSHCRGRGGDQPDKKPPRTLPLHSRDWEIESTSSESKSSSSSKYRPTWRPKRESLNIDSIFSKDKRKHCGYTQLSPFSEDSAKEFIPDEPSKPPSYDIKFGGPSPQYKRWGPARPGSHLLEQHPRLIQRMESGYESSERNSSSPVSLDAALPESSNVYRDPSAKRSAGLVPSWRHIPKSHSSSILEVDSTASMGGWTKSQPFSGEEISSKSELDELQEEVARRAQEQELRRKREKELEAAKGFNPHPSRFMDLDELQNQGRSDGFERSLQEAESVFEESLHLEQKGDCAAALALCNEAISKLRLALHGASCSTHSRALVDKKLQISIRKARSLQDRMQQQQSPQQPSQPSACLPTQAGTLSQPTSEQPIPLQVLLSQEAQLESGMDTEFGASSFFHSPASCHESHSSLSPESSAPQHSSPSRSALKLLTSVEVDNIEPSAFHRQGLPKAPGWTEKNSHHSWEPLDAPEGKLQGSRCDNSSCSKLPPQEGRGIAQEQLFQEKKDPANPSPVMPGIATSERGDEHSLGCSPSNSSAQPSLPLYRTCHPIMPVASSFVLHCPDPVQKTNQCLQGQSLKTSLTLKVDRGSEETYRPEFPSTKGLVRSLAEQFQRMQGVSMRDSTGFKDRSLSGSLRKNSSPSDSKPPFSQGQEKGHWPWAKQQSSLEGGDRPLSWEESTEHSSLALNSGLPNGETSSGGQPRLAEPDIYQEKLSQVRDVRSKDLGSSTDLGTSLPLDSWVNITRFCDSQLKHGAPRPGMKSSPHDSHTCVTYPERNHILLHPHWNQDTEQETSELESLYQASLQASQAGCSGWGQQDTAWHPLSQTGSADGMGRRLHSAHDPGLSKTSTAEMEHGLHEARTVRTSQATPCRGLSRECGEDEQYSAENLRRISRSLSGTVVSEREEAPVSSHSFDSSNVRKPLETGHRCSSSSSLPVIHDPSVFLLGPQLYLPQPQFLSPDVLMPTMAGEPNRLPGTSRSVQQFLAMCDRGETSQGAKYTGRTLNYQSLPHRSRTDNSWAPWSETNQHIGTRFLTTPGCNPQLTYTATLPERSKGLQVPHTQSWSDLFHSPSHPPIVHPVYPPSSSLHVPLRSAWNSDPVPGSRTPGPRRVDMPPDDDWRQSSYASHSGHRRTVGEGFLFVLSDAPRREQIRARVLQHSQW
Method in brief: as §1

[7] = target: USP7 (UniProt Q93009)
Method in brief: as §1

[8] = target: T5, USP8 (UniProt P40818)
T5 sequence (whole entry): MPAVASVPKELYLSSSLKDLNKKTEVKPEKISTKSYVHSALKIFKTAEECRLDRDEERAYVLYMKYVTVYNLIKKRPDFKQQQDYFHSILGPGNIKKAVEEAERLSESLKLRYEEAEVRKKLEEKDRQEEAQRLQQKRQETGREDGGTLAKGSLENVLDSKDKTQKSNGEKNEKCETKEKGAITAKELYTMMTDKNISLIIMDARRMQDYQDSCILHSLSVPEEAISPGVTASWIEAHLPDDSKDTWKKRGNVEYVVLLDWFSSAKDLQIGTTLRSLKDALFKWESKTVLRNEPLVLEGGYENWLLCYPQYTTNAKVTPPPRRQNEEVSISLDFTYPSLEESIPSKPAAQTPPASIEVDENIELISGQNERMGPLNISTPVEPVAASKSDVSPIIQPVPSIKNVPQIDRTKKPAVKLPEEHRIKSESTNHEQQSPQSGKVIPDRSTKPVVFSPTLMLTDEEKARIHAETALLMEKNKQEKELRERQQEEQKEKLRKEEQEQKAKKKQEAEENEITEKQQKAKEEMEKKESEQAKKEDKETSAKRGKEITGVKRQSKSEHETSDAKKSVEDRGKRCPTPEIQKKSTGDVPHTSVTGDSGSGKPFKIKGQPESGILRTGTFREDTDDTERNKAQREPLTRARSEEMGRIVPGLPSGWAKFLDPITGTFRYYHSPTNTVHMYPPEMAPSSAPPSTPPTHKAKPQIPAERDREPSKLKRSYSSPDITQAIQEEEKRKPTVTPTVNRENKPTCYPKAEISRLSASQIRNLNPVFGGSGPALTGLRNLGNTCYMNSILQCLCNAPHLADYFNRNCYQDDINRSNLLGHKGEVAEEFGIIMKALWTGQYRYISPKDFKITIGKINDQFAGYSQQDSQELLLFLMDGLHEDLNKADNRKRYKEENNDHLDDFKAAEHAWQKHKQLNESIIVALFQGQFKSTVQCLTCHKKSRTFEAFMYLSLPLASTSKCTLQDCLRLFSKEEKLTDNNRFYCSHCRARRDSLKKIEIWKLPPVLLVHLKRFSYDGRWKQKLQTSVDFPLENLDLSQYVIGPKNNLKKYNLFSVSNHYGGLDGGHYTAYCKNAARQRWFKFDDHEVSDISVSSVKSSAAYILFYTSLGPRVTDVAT
Method in brief: as §1

[9] = target: USP9X (UniProt Q93008)
Chain of USP9X (Q93008 whole entry): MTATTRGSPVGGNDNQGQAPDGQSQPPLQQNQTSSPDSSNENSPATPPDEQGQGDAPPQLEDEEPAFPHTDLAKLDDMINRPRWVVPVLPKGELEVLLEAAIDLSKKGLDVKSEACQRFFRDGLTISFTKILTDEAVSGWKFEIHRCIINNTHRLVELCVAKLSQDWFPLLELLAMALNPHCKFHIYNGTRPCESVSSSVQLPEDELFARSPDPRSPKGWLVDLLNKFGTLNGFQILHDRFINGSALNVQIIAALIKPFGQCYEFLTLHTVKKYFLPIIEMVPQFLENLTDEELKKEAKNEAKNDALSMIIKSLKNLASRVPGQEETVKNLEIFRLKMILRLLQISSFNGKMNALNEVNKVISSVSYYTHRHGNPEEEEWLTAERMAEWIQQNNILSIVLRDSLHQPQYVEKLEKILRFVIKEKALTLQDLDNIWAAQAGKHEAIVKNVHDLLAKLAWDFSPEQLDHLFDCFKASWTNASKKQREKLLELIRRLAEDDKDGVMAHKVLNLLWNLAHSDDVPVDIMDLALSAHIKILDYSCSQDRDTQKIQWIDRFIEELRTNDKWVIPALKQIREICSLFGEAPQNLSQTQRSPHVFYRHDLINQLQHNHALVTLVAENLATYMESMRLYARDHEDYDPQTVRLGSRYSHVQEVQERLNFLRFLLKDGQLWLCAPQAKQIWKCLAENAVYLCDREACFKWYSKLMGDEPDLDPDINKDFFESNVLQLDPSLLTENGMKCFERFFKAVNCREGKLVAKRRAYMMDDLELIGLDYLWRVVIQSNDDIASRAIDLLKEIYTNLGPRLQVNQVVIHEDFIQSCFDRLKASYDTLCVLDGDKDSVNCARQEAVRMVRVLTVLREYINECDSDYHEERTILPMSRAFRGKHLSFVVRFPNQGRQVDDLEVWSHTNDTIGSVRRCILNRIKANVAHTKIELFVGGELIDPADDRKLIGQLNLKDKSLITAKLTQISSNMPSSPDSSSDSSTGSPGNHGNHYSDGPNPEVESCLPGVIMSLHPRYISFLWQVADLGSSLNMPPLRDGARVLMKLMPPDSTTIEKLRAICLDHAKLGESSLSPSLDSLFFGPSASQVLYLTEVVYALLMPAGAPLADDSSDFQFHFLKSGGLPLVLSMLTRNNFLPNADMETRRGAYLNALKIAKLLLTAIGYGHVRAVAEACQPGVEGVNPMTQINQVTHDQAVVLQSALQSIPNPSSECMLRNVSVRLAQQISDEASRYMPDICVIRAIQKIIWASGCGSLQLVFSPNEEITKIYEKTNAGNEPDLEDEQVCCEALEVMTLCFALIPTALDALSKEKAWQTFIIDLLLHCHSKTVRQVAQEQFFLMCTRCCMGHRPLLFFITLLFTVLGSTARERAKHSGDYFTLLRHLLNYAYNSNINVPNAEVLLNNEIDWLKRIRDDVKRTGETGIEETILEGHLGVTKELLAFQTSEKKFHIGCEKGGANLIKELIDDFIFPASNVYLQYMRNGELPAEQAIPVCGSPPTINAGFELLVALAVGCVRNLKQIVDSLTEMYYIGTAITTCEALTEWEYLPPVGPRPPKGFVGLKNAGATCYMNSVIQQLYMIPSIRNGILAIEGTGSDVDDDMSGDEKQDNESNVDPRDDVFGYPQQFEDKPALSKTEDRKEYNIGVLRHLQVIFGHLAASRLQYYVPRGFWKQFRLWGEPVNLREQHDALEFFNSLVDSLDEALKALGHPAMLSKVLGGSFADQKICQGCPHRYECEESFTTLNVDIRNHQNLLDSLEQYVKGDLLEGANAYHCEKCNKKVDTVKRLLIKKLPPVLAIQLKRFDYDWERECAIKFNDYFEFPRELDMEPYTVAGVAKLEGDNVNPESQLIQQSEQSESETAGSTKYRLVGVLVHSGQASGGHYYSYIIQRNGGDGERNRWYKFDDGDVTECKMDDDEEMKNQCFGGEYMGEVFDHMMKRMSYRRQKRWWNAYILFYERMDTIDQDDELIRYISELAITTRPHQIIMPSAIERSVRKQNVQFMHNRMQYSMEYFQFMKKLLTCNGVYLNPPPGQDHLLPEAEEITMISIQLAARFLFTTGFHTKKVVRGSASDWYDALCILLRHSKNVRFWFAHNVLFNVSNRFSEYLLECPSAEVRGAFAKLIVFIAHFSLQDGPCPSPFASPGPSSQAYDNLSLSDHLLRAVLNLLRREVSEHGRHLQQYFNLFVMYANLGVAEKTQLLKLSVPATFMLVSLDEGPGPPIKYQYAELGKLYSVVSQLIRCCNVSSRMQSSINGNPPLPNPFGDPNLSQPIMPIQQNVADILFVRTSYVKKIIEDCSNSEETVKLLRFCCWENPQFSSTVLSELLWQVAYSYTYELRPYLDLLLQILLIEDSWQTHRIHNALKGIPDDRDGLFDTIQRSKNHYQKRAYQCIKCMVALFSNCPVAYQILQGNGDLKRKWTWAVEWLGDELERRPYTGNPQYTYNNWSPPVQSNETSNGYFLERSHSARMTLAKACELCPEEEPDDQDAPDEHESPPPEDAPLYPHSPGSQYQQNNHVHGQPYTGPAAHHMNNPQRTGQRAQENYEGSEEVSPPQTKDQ
Method in brief: as §1

[10] = target: UniProt O00487
Chain of UniProt O00487 (O00487 whole entry): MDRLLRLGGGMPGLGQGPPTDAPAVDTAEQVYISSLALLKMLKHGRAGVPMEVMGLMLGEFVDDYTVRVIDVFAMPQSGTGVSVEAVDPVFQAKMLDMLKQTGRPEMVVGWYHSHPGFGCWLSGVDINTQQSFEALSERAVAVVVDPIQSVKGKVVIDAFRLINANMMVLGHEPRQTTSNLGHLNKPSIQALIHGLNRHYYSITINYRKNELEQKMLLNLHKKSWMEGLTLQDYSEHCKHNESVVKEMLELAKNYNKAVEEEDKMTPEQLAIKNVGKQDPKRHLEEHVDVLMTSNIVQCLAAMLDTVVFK
Method in brief: as §1

Measured: log2 ratio of Biotin-Ahx-Ub-VS probe labelling

O=C(CCl)N1CCCCCC1c1ncon1 (stereo not given)
inactive: [1] -0.342 | [2] 0.113 | [3] -0.552 | [4] -0.467 | [5] 0.214 | [6] 0.731 | [7] -0.491 | [8] -0.0227 | [9] -0.226 | [10] -0.0641
